The results in this text go back to PubChem BioAssay AID1376 (SRMLSC, 2008).

In all, about 220,000 compounds went through this assay and about 530 (0.24%) were called active. No stated cut-off is given here; in the data, active means inhibition above about 13%; inconclusive means no clear call, values can overlap the other calls; inactive means below that. This excerpt belongs to a sample that is enriched for actives. Measured potencies and affinities stand elsewhere.

Sequence of Bifunctional protein GlmU (Mycobacterium tuberculosis (strain ATCC 25618 / H37Rv)) (P9WMN3 whole entry, looked up): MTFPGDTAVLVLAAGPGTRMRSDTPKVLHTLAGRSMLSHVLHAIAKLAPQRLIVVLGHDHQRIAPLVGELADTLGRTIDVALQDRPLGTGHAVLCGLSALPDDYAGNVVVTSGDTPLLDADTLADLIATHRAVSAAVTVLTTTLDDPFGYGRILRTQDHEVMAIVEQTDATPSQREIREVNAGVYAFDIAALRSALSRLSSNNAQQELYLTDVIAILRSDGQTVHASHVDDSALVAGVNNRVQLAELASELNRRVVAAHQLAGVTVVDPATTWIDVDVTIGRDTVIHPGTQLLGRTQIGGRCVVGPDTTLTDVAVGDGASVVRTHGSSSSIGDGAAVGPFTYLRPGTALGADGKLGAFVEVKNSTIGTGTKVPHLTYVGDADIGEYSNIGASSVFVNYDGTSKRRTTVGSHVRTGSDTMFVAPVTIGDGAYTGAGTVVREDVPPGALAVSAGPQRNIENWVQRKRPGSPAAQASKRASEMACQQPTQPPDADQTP

This assay addresses Bifunctional protein GlmU (Mycobacterium tuberculosis (strain ATCC 25618 / H37Rv)) (UniProt P9WMN3). In words: inhibition of mycobacterial GlmU enzyme – biochemical, glucosamine-1-phosphate acetyltransferase (AID 1376).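 Further: 0% = complete reaction with vehicle and 100% = reaction without substrate.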 As to conditions: M. tuberculosis GlmU acetyltransferase enzyme assay; stronger effect = higher value;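 tested at 30 µM in the primary screen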.
The inhibition is the change of the read-out against control, counted positive when it falls. With `Cc1ccccc1CN1[C@@H](Cc2ccccc2)COCCS1(=O)=O`, the inhibition was -3.47% (inactive).

Turning to `O=C/C(=C\Nc1ccccn1)c1nc2ccccc2o1`, the inhibition is 13.3% (active).

Take `CN(C)CCCOC(=O)c1cc2ccccc2o1`: the inhibition was -2.64% (inactive).

For the compound `O=C(CCN1CCCC1)c1cccs1`, the inhibition was -0.97% (inactive).

As for `C=CCn1c(O)c(C=Nc2c(C)n(C)n(-c3ccccc3)c2=O)c(=O)[nH]c1=O`, the inhibition is -2.53% (inactive).

For `O=C(O)c1ccc(NS(=O)(=O)c2ccc3c(c2)C2C=CCC2C(c2ccccc2F)N3)cc1` (stereo not given), the inhibition is 25.9% (inactive).

As for `Nc1c(C(=O)NCC2CCCO2)sc2nc3c(c(-c4ccco4)c12)CC/C3=C\c1ccco1` (stereo not given), the inhibition is 12.4% (inactive).

Consider `CNc1ccc(Br)cc(C(=O)/C=C/c2ccc(Cl)cc2Cl)c1=O`, for which the inhibition was 10.2% (inactive).

As for `CC(C)(C)c1csc(SCC(=O)Nc2ccc(Cl)cn2)n1`, the inhibition was 5.51% (inactive).

In the case of `CCC(C)(NC(=O)Cc1c[nH]c2ccccc12)C(=O)NC1CCCCC1` (stereo not given), the inhibition is 0.49% (inactive).

Consider `Nc1cc2nc3ccccc3nc2cc1N`, for which the inhibition is 1.38% (inactive).

`O=C(OCC(=O)N1CCN(C(=O)c2ccco2)CC1)c1ccccc1C(=O)c1ccccc1`: the inhibition was 0.58% (inactive).

In the case of `N/C(=N\N=C\c1ccc(O)cc1O)N[N+](=O)[O-]`, the inhibition is 1.33% (inactive).

Turning to `Cn1cnc([N+](=O)[O-])c1Oc1ccc2ccccc2c1`, the inhibition is -3.73% (inactive).

For `CN1CCN(C(=S)NC(=O)c2ccc(Br)cc2)CC1`, the inhibition is -2.25% (inactive).

Regarding `N/C(=N\S(=O)(=O)c1cc(C(F)(F)F)cc(C(F)(F)F)c1)c1ccccc1`, the inhibition was 4.74% (inactive).

`COc1cc(NC(=O)Nc2ccc(Cl)c(Cl)c2)c(C(=O)O)cc1OC`: the inhibition was 0.76% (inactive).

With `COc1ccc(/C=N/NC(=O)CCC(=O)Nc2ccccc2)cc1OC`, the inhibition is -0.28% (inactive).

Consider `CC(=O)Nc1ccc(NS(=O)(=O)c2ccc(Cl)c(C(=O)O)c2)cc1`, for which the inhibition was -0.86% (inactive).

Take `O=[N+]([O-])c1c(Nc2ccccn2)cc(Cl)c2nonc12`: the inhibition was -2.44% (inactive).

Consider `CCCCN(CC)CCNC(=O)CN(C)S(=O)(=O)c1ccc2c(c1)c(=O)n(C)c(=O)n2C`, for which the inhibition was 20.9% (active).

For `COCCNC(=O)C1CC2Cn3c(nc4cc(C)c(C)cc43)C2N1C` (stereo not given), the inhibition is 1.27% (inactive).

Regarding `COc1ccc(CNC(=O)COC(=O)c2c[nH]c(=O)[nH]c2=O)cc1OC`, the inhibition is -0.09% (inactive).

Consider `CC(C)NC1=C(Cl)C(=O)c2ccccc2C1=O`, for which the inhibition is 13.7% (active).

Regarding `Cc1ccccc1NC(=O)CS(=O)(=O)c1cn(CC(=O)N2CCOCC2)c2ccccc12`, the inhibition was -2.25% (inactive).

For the compound `CC12CCC(C(=O)NNc3ccccc3)(OC1=O)C2(C)C` (stereo not given), the inhibition is -5.23% (inactive).

With `COc1ccc(CCNC(=O)COC(=O)CCC(=O)c2ccc(F)cc2)cc1`, the inhibition is 1.09% (inactive).

For `CCOC(=O)C1=C(C)N=C2SC(C)C(=O)N2C1c1ccc(OC(C)=O)c(OC)c1` (stereo not given), the inhibition is 5.74% (inactive).

For the compound `CCN(CC)c1ccc(/C=N/N=C(c2ccccc2)c2ccccc2)c(O)c1`, the inhibition is 6.73% (inactive).

Regarding `O=C1/C(=C/C=C/c2ccco2)SC(=S)N1c1ccc(O)cc1`, the inhibition was 7.16% (inactive).

In the case of `Cc1ccc(C(=O)NCc2ccccn2)cc1Cl`, the inhibition is -4.77% (inactive).

In the case of `COC(=O)c1cc(O)cc(OC)c1C(=O)c1c(O)cc(C)cc1O`, the inhibition was 0% (inactive).

Consider `Cc1cc(C)c(C#N)c(SC2CCCCC2=O)n1` (stereo not given), for which the inhibition was 0.86% (inactive).

Take `CC(C(=O)NN)n1nnc(N2CCOCC2)n1` (stereo not given): the inhibition was -4.73% (inactive).

Regarding `CCCCn1c(SCC(=O)NCc2ccccc2)nc2ccc(N3CCOCC3)cc2c1=O`, the inhibition was 14.2% (active).

In the case of `COCCNc1nc(SCc2ccccc2)nc2sc3c(c12)CCC3`, the inhibition was -0.26% (inactive).

With `NC(=O)c1ccccc1NC(=O)Nc1cccc2ccccc12`, the inhibition was -1.2% (inactive).

`N#C/C(=C\c1ccc([N+](=O)[O-])o1)c1nc2ccccc2[nH]1`: the inhibition was -6.95% (inactive).

For the compound `O=C(c1ccc(O)cc1)c1ccc(C(=O)O)c(C(=O)O)c1`, the inhibition was 12.8% (active).

As for `CCN(CC)CCN(Cc1cc2ccc(C)cc2[nH]c1=O)C(=O)NC1CCCCC1`, the inhibition is 14.2% (active).

`COc1ccccc1Nc1nc(N)nc(CN2CCOCC2)n1`: the inhibition is -4.21% (inactive).

With `ON=Cc1cccn1-c1ccccc1`, the inhibition was 2.34% (inactive).

Take `O=[N+]([O-])c1ccc(Cl)c2c1C1C=CCC1C(c1ccccn1)N2` (stereo not given): the inhibition was 3.42% (inactive).

For the compound `O=[N+]([O-])c1ccc(Oc2ccc(S(=O)(=O)N3CCCCC3)cc2)cc1`, the inhibition was -0.28% (inactive).

Turning to `Cc1ccc(/C=C2/NC(=O)N(c3ccccc3)C2=O)o1`, the inhibition was -0.29% (inactive).

For the compound `CC1CCN(C(=O)CCCOc2ccc(Cl)cc2)CC1`, the inhibition is -3.73% (inactive).

As for `CCCCOC(=O)Nc1ccc(S(=O)(=O)Nc2nccs2)cc1`, the inhibition was -2.11% (inactive).

With `CC(=O)Nc1cccc(OCc2ccc(S(=O)(=O)Cc3ccccc3)cc2)c1`, the inhibition was -12.3% (inactive).

Consider `Nc1nc2n(n1)C(c1ccc(F)cc1)CC(c1ccc(F)cc1)N2` (stereo not given), for which the inhibition was -1.02% (inactive).

With `CCn1c(SCC(=O)NCCc2ccccc2)nnc1C(C)C`, the inhibition was 1.51% (inactive).

In the case of `Cc1ccc2c(c1)C(c1ccccc1)C(=O)O2` (stereo not given), the inhibition is 2.36% (inactive).

In the case of `Cc1ccc(C)c(NC(=S)NNC(=O)c2csc3c2CCCC3)c1`, the inhibition is -4.85% (inactive).

Regarding `CCOC(=O)C1Nc2ccc(OC(F)(F)F)cc2C2C=CCC12` (stereo not given), the inhibition is 1.1% (inactive).

Consider `COc1ccccc1NC=C1C(=O)OC2(CCCCC2)OC1=O`, for which the inhibition is 13.1% (active).

Take `COC(=O)c1cc(C#N)c(Oc2ccc(OC)cc2)nc1C`: the inhibition was 8.02% (inactive).

On to `COc1ccc(C(=O)NC(=S)Nc2nc(C)cc(C)n2)cc1Br`, for which the inhibition is 13.4% (active).

Take `O=c1cc2oc3cc(O)c(O)cc3c(-c3ccccc3O)c-2cc1O`: the inhibition is 15.4% (active).

For `O=C(COC(=O)c1cccs1)NCC1CCCCC1`, the inhibition is -4.05% (inactive).

With `Fc1ccc(OCc2nc3ccccc3s2)cc1`, the inhibition was 0.65% (inactive).

Consider `CCOc1ccc(N2C(=O)CS/C2=C(\C(Cl)=C(Cl)Cl)[N+](=O)[O-])cc1`, for which the inhibition was 7.22% (inactive).

On to `Cc1cnc(C)c(N2CCC(C(=O)NCc3ccco3)CC2)n1`, for which the inhibition is -3.63% (inactive).

Consider `CCCCNC(=O)CSc1nc2ccc(N3CCOCC3)cc2c(=O)n1CCc1ccccc1`, for which the inhibition was -5.21% (inactive).

For the compound `O=C1CCN(Cc2ccccc2)S(=O)(=O)c2ccccc21`, the inhibition was 1.98% (inactive).

`O=C(NCCc1ccccn1)c1cccc(S(=O)(=O)N2CCc3ccccc32)c1`: the inhibition was 2.85% (inactive).

With `O=C1NC(=O)/C(=C/c2ccc(O)cc2)S1`, the inhibition is 2.35% (inactive).

With `Cc1cc(C)nc(Sc2ccc(/C=C(\C#N)C(N)=O)o2)n1`, the inhibition was 3.14% (inactive).

For `CC(=O)NC(CCS(C)(=O)=O)C(=O)Nc1ccc(Oc2ccccc2)cc1` (stereo not given), the inhibition is -3.46% (inactive).

Consider `Cc1ccc(C(=O)Nc2ccc(Oc3ccc(C(=O)O)c(C(=O)O)c3)cc2)cc1C`, for which the inhibition was 47.7% (active).

As for `COc1ccc(S(=O)(=O)N(C)CC(=O)Nc2ccc3c(c2)OCO3)cc1OC`, the inhibition was -3.21% (inactive).

Consider `Cc1ccc(OCc2ccc(C(=O)Nc3nc4ccccc4n3C)o2)c([N+](=O)[O-])c1`, for which the inhibition is 2.65% (inactive).

Regarding `COc1ccc(-c2c3c(=O)n(C)c(=O)n(C)c3cn2-c2ccc(O)cc2)cc1`, the inhibition is -0.66% (inactive).

On to `Cc1ccc(N2C(=O)C(Cc3ccc(O)cc3)NC2=S)cc1C` (stereo not given), for which the inhibition is -4.47% (inactive).

In the case of `Cc1cccc(CSc2nnc(-c3ccccn3)n2N)c1`, the inhibition was 1.5% (inactive).

In the case of `CCn1c(-c2ccc(N(C)C)cc2)nc2ccccc21`, the inhibition is 13.3% (active).

In the case of `CC(C)NC(=O)c1ccccc1NC(=O)CS(=O)(=O)Cc1ccccc1`, the inhibition is -2.67% (inactive).

As for `COc1ccc(CN2CCOCC2)c(C)c1C`, the inhibition was -2.85% (inactive).

For `O=C(NCc1ccccc1Cl)c1ccc(-c2ccccc2)cc1`, the inhibition was -4.31% (inactive).

In the case of `NC(=O)CSc1nnc(Cn2cnc3ccccc32)o1`, the inhibition was -3.79% (inactive).

As for `O=C(Nc1ccccc1F)C1CCN(C(=O)Cc2ccccc2)CC1`, the inhibition was 15% (active).

For the compound `O=C(O)c1ccc(C(=O)O)c(C(=O)c2ccccc2)c1`, the inhibition is 1.74% (inactive).

In the case of `CCn1c(-c2csc(C(C)C)c2)n[nH]c1=S`, the inhibition was 14.3% (active).

In the case of `CC1=NN(c2ccccc2)C(=O)/C1=C/c1c(O)[nH]c(=S)[nH]c1=O`, the inhibition is -4.55% (inactive).

Take `CCSc1nnc(NS(=O)(=O)c2ccc(C)cc2)s1`: the inhibition was -1.65% (inactive).

Take `Nc1c(C(=O)NC2CC2)sc2nc3c(c(-c4ccco4)c12)CC/C3=C/c1ccco1`: the inhibition was 16.9% (active).

Regarding `CC(=O)Nc1ccc(NC(=O)C(Cc2ccccc2)NC(=O)C2CCCCC2)cc1` (stereo not given), the inhibition was 1.61% (inactive).

Take `Cc1cc(S(=O)(=O)NCc2ccccc2)ccc1OCC(=O)N1CCOCC1`: the inhibition is 0.4% (inactive).

As for `O=C(Nc1ccc(F)cc1)c1ccc2nsnc2c1`, the inhibition was -5.81% (inactive).

As to `CCN(C(=O)c1nn(-c2ccc(OC)cc2)c(=O)c2c1c1ccccc1n2C)c1ccc(OC)cc1`, the inhibition was -3.7% (inactive).

Regarding `O=C(Nc1ncc(Cc2cccc(C(F)(F)F)c2)s1)c1ccc(-c2cccc([N+](=O)[O-])c2)o1`, the inhibition was -6.86% (inactive).

For `CCn1c(SCC(=O)N2CCc3ccccc32)nnc1-c1c[nH]c2ccccc12`, the inhibition is 6.94% (inactive).

Turning to `O=C(/C=C/NNC(=O)c1ccc(Br)cc1)c1ccccc1`, the inhibition was -0.31% (inactive).

On to `CCCC(=O)OCCNc1cc(Sc2nc3ccccc3[nH]2)c2nonc2c1[N+](=O)[O-]`, for which the inhibition was 9.67% (inactive).

In the case of `Cc1ccc(OCC(=O)Nc2ccc(S(=O)(=O)N3CCCCC3)cc2)c([N+](=O)[O-])n1`, the inhibition is -4.33% (inactive).

On to `O=C(c1ccc2c(c1)OCCO2)N1CCN(Cc2ccccc2)CC1`, for which the inhibition is 0.55% (inactive).

As to `O=C(CSc1nc2ccccc2s1)CSc1nc2ccccc2s1`, the inhibition was -0.56% (inactive).

In the case of `Cn1c(=O)c2c(SCC(=O)NCCc3ccccc3)nc(C3CC3)nc2n(C)c1=O`, the inhibition is 1.2% (inactive).

On to `CC1(C)NC(=O)N(CCOCCOc2c(Cl)cc(Cl)cc2Cl)C1=O`, for which the inhibition is 2.47% (inactive).

On to `Cc1sc(NC(=O)c2ccco2)nc1-c1ccc2c(c1)CC(C)N2C(=O)C1CC1` (stereo not given), for which the inhibition was 3.65% (inactive).

As to `CN1CCN(C2=C(Cl)C(=O)N(Cc3ccccc3)C2=O)CC1`, the inhibition was -1.86% (inactive).

As for `COc1ccc(/C=N/NC(=O)CN(CCc2ccccc2)S(=O)(=O)c2ccc(NC(C)=O)cc2)cc1OC`, the inhibition is 1.25% (inactive).
